Laboratory results reported in PubChem BioAssay (NCI).
The panel holds about 83,000 compounds, 20% with a hit somewhere; the sample as a whole holds those more often.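 Percent growth is the endpoint: 0 to 100 indicates growth inhibition (40 means 60% inhibition), 0 means no net growth, and negative values indicate cell death.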 Active and inactive are the calls of the source. The calls were made as follows: active = growth percent below 10; inactive = the rest.

Legend:
Experiment in all cases: NCI-60 one-dose screen, 48 h (100 = growth as untreated, 0 = no growth, -100 = all killed)
Conditions in all cases: 10 µM unless noted
[1] = tested on: RPMI-8226 leukemia
[2] = tested on: OVCAR-8 ovarian
[3] = tested on: OVCAR-5 ovarian
[4] = tested on: OVCAR-4 ovarian
[5] = tested on: SK-OV-3 ovarian
[6] = tested on: IGROV1 ovarian
[7] = tested on: OVCAR-3 ovarian
[8] = tested on: HS 578T breast
[9] = tested on: NCI/ADR-RES ovarian

Measured: growth

COc1ccc(Nc2c3c4c(cccc4[nH]c2=O)C(=O)c2ccccc2-3)cc1
inactive: [2] 13.1% | [3] 24.1% | [4] 58.4%
active: [1] 5.52% | [5] -5.92% | [6] -11.9% | [7] -39% | [8] -12.4% | [9] 0.0341%

Nc1ccc(-c2cc3c(Nc4ccc(Oc5cccc(C(F)(F)F)c5)c(Cl)c4)ncnc3s2)cc1
inactive: [1] 53.1% | [2] 73.3% | [3] 93.4% | [4] 77.8% | [5] 83% | [6] 59.9% | [7] 56.6% | [8] 83.1% | [9] 69.7%

O=C1/C(=C/c2cn(-c3ccccc3)nc2-c2ccccc2)SC(=S)N1CCc1ccccc1
inactive: [1] 102% | [2] 105% | [3] 107% | [4] 103% | [5] 109% | [6] 108% | [7] 107% | [8] 104% | [9] 107%

Cn1cc(-c2nonc2-c2cn(C)c3ccc(F)cc23)c2cc(F)ccc21
inactive: [1] 81.4% | [2] 81.7% | [3] 92% | [4] 79% | [5] 45.1% | [6] 52.5% | [7] 23.4% | [8] 52.2% | [9] 30.9%

O=C1NC(=S)NC(=O)C1CC(=O)n1c(-c2ccccc2)nc2ccccc21
inactive: [1] 108% | [2] 95.3% | [3] 99.5% | [4] 98.1% | [5] 90.4% | [6] 84.2% | [7] 103% | [8] 98.9% | [9] 104%

O=S(=O)(Nc1ccc(Br)c(Cl)c1)c1ccc(-c2cnc(C3CC3)o2)cc1
active: [7] -19.6% | [8] 10% | [9] -15.2%
inactive: [1] 20.5% | [2] 20.4% | [3] 29.4% | [4] 46.3% | [5] 36.3% | [6] 26.8%

O=C1c2cc3c(cc2-c2c1c1ccc(F)cc1c(=O)n2C[C@H](O)[C@H](O)[C@H](O)CO)OCO3
active: [1] -12.9% | [2] -3.45% | [3] -20.6% | [4] 5.07% | [5] -30.3% | [6] 7.16% | [7] -17% | [8] -8.24% | [9] -23.8%

COc1ccc(-n2nc(C)c3c(Nc4ccc(NC(=O)Nc5ccc(Cl)c(C(F)(F)F)c5)cc4)ncnc32)cc1
active: [1] 0.105% | [2] 5.05% | [3] 4.07% | [5] 1.72% | [7] 5.65% | [8] -12% | [9] 1.32%
inactive: [4] 20.8% | [6] 18.6%

COc1cccc(-c2nc3sccn3c2-c2ccnc(NCCNS(=O)(=O)c3ccccc3)c2)c1
active: [1] -27.1% | [9] 6.38%
inactive: [2] 13.9% | [3] 45.3% | [4] 15.2% | [5] 42% | [6] 25.5% | [7] 42.2% | [8] 35.7%

COc1ccc(CN2c3ccccc3Oc3ccccc32)cc1O
inactive: [1] 14.1% | [2] 35.6% | [3] 91.5% | [4] 55.1% | [5] 31.3% | [6] 45.3% | [7] 18.6% | [8] 31.1% | [9] 25.2%

CSc1nc(Nc2cccc(NC(=O)/C(C#N)=C/c3c(Cl)cccc3Cl)c2)c(C#N)c(-c2cccc([N+](=O)[O-])c2)n1
inactive: [1] 26.8% | [2] 53.6% | [3] 67.5% | [4] 49.7% | [5] 99.2% | [6] 29.2% | [7] 31% | [8] 66.9% | [9] 60.5%

O=S(=O)(Nc1ccc(Cl)c(F)c1)c1ccc(-c2cnc(C3CC3)o2)cc1
active: [7] -6.7% | [9] -20.8%
inactive: [1] 21.2% | [2] 24.5% | [3] 35.8% | [4] 49.1% | [5] 36.3% | [6] 27.4% | [8] 16.1%

COc1cc(/C=C/C(=O)c2c(C)oc3nc[nH]c(=O)c23)cc(OC)c1OC
inactive: [1] 61.9% | [2] 79.5% | [3] 96.5% | [4] 74.9% | [5] 98.7% | [6] 75.4% | [7] 77.8% | [8] 84.3% | [9] 82.1%

CCCSc1ccc2nc(NC(=O)OC)[nH]c2c1
active: [5] 6.85% | [7] -32.1% | [9] -8.18%
inactive: [1] 14.4% | [2] 17.1% | [3] 34.2% | [4] 48.9% | [6] 45.3% | [8] 21.2%
